From PubChem BioAssay AID2650 (Broad Institute, 2010)
Hit rate of the full screen: of about 320,000 compounds, about 320 (0.1%) were called active. This is one part of a sample in which actives are shown more often than they occur.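 How the source made its calls: active means more than half of replicates show inhibition above 20%; inconclusive means some but at most half of replicates above 20% inhibition; inactive means no replicate shows inhibition above 20%.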

Each molecule was assayed against Glycogen synthase kinase-3 alpha (Homo sapiens) (UniProt P49840) (assay: blockers of GSK3A enzyme activity – biochemical, luminescence, cell-free homogeneous, HTS, primary screen (AID 2650;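 further: GST-tagged GSK-3 alpha with peptide substrate and 25 µM ATP; 0% = DMSO neutral wells and 100% = GW8510 positive control wells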)). Conditions: GSK-3 alpha kinase, ADP-Glo luminescence, 60 min; at 10 µM; stronger effect = higher value.
Sequence of Glycogen synthase kinase-3 alpha (Homo sapiens) (P49840 whole entry, looked up): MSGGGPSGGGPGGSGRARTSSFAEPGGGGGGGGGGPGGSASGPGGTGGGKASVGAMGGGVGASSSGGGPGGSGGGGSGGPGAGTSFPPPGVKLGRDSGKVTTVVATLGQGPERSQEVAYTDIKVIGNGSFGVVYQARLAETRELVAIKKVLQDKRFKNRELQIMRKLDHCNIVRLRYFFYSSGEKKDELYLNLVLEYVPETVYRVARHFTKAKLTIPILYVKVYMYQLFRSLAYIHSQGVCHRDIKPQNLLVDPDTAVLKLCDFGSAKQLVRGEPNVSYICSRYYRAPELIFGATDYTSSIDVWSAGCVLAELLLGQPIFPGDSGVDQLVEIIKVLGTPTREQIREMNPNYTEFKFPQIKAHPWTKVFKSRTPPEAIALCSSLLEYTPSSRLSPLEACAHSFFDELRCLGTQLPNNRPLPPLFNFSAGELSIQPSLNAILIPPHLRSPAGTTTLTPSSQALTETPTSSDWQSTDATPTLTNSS

inhibition, inactive:
CN1C(=O)[C@H]2[C@@H](C3CC3)N3C(=O)CN(Cc4ccccc4)C(=O)[C@@]3(C)[C@H]2C1=O -0.57%
Brc1ccc(/C=N/N2CCN(C3c4ccccc4-c4ccccc43)CC2)s1 -1%
CC(C)(C)OC(=O)C[C@@H]1C/C=C\C[C@H](CC(=O)N[C@@H](CO)Cc2ccccc2)C(=O)N[C@H](Cc2ccccc2)COC1=O 0.493%
Cc1c(C(=O)Nc2cccc(S(=O)(=O)N3CCOCC3)c2)oc2ccccc12 -2.02%
CC(C)CCNC(=O)c1ccc2c(Cl)c3c(nc2c1)CCC3 1.16%
CC1=C(C(=O)OC2CCCCC2)C(c2ccccc2F)NC(=O)N1 (stereo not drawn) -2.54%
CCCc1cc(=O)[nH]c(SCC(=O)Nc2ccc(S(=O)(=O)N3CCCC3)cc2)n1 -3.71%
Cc1cc(/C=N/Nc2ccc([N+](=O)[O-])cn2)c(C)n1-c1cccc(C(=O)O)c1 26.6%
COCCNC(=S)N(CCc1c(C)[nH]c2ccc(C)cc12)Cc1cccnc1 -0.86%
COCCNc1nc(N)c([N+](=O)[O-])c(N2CCCCCC2)n1 1.39%
OCCC1CN(Cc2cccc(OC3CCCC3)c2)CCN1Cc1ccsc1 (stereo not drawn) -2.02%
Cc1cc(C)cc(N(CCC#N)C(=O)CN2C(=O)NC3(CCCC3)C2=O)c1 -1.84%
Oc1ccc(-c2nnc(Nc3ccccc3)c3ccccc23)cc1 0.551%
COc1ccc(Cc2n[nH]c(=S)n2NC(=O)Nc2ccc(C)cc2)cc1 -4.11%
CC(C)NC(=O)NNc1c(Cl)cncc1Cl 2.22%
O=C(NCc1cccs1)c1ccc(CS(=O)Cc2ccccc2Cl)o1 (stereo not drawn) 2.9%
O=C1CN(C(=O)COC(=O)/C=C/c2ccc(F)cc2)c2ccccc2N1 -0.211%
CC(=O)c1cnc(SCC(=O)O)nc1C -1.4%
Cn1c(SCC(=O)Nc2nccs2)nnc1-c1cccnc1 2.04%
CC1CCCN(C(=O)CN2C(=O)c3ccccc3S2(=O)=O)C1 (stereo not drawn) -0.713%
CCOCC(=O)Nc1ncc(S(=O)(=O)c2ccc([N+](=O)[O-])cc2)s1 -1.6%
Nc1nonc1-n1nnc(C(=O)N/N=C/c2ccccc2O)c1CN1CCCC1 49.8%
CCOC(=O)c1ccccc1NC(=O)COC(=O)CCC(=O)N1CCOCC1 8.47%
COc1ccc2c(c1)O/C(=C\c1ccccc1O)C2=O -3.6%
O=C(COC(=O)Cc1ccc(Br)cc1)Nc1ccc(N2CCOCC2)cc1 -2.2%
CCCCCN(C(=O)NC(=O)Nc1ccccc1OC)S(C)(=O)=O -0.679%
COc1ccccc1NC(=O)CSc1nnc(CNC(=O)c2ccccc2F)o1 -1.79%
O=C(Nc1ccccc1-c1nnn(CC(=O)N2CCCc3ccccc32)n1)c1cccc(Cl)c1 -2.04%
O=C(NCCCN1CCCC1=O)C(=O)NCC1OCCN1S(=O)(=O)c1ccc(Br)cc1 (stereo not drawn) -1.8%
Cc1cc(C)nc(NS(=O)(=O)c2ccc(N3C(=O)C4CCCCC4C3=O)cc2)n1 (stereo not drawn) 1.53%
CCOc1ccc(CN2CCN(Cc3ccc(C)o3)CC2CCO)cc1 (stereo not drawn) -3.68%
CCc1ccc(C(=O)COC(=O)c2ccco2)cc1 -0.284%
CCCCN(CC)CCNC(=O)c1[nH]c(C)c(C(C)=O)c1C 1.47%
OCCCNc1nc(-c2ccccc2)c2cc(Cl)ccc2n1 1.49%
Cc1cccc(C)c1NC(=O)CS(=O)CC(=O)N1CCN(c2ccccc2)CC1 (stereo not drawn) -1.33%
O=c1cc(C(F)(F)F)[nH]c(=O)n1C1CCCCC1 -7.78%
CCOc1ccc(CCNC(=O)C(CC)n2nc(C)n3c(cc4sccc43)c2=O)cc1OCC (stereo not drawn) 8.43%
Cc1cc(C)nc(SC2CCCCC2NS(=O)(=O)c2ccc(Cl)cc2)n1 (stereo not drawn) -2.34%
CCOC(=O)/C=C/c1ccc(C(F)(F)F)cc1S(=O)(=O)NC(C)(C)C 0.204%
Cc1ccc(N2C(=O)CC(N3CCSCC3)C2=O)c(C)c1 (stereo not drawn) -1.07%
Cc1ccccc1N(C(=O)Cc1cccs1)C(C(=O)NC1CCCCC1)c1cn(C)nc1C (stereo not drawn) -1.17%
c1ccc(-n2nc3ccccc3n2)cc1 -1.52%
COc1ccc(/C=C/C(=O)OCC(=O)NC2CCCCCC2)cc1OC -0.779%
CC1CCCCC12NC(=O)N(CC(=O)OCC(=O)NCc1ccc(F)cc1)C2=O (stereo not drawn) -2.66%
CC1CC(=NNC(=O)C2COc3ccccc3O2)CC(C)(C)C1 (stereo not drawn) 0.373%
Cc1ccc(NC(=O)C2CCC(C(C)(C)C)CC2)cc1S(=O)(=O)N1CCOCC1 (stereo not drawn) -0.864%
Brc1ccccc1CN1CCC(Cc2ccccc2)CC1 -0.57%
Cc1cc2cc3c(cc2nc1SCC(=O)Nc1c(C)cccc1C)CCC3 -3.92%
CCC1Nc2ncnc(N3CCN(c4ccccc4)CC3)c2N(Cc2ccc(Cl)cc2)C1=O (stereo not drawn) -3.36%
O=C(c1ccc(CS(=O)(=O)c2ccccc2)o1)N1CCN(c2ccccc2)CC1 -1.56%
Cc1cccc2sc(N(CCCN(C)C)C(=O)CCS(=O)(=O)c3ccccc3)nc12 1.84%
Cc1noc(/C=C/c2ccco2)c1S(=O)(=O)N1CCC(C(=O)N2CCc3ccccc32)CC1 -1.67%
Cc1ccccc1-c1cc(C(=O)NCc2cccs2)n(CC2CC(c3cccnc3)=NO2)n1 (stereo not drawn) 8.15%
CN(CC1CCCN(CCc2cccc(C(F)(F)F)c2)C1)C(=O)c1ccc2nc[nH]c2c1 (stereo not drawn) 2.9%
O=C(c1ccncc1)N1CCN(S(=O)(=O)c2cc(C(F)(F)F)cc(C(F)(F)F)c2)CC1 -4.58%

inhibition, active:
COc1cc(/C=N\Nc2ccc([N+](=O)[O-])cn2)ccc1OCC(=O)O 71.1%
CCN1CCN(c2c(Cl)cccc2NC(=O)c2ccc(Br)o2)CC1 84.2%
O=C1/C(=C/c2ccc3c(c2)OCO3)Oc2cc(OCC(=O)N3CC(O)C[C@H]3C(=O)O)ccc21 (stereo partly drawn) 58.3%
